Compounds with a hit are over-represented: about 2.4% of the library has one in this group of screens.
D2 antag: antagonists of human D2 dopamine receptor; inhibition, % at 10 µM; P14416; 340,000 compounds, 2% hits; HEK293 TREx D2 cells, calcium flux, dopamine EC80; AID 485344; in the data active = inhibition above about 30%; inactive = below that, where a call was filed; also: 0% is about no effect
Target sequence (P14416 whole entry, looked up): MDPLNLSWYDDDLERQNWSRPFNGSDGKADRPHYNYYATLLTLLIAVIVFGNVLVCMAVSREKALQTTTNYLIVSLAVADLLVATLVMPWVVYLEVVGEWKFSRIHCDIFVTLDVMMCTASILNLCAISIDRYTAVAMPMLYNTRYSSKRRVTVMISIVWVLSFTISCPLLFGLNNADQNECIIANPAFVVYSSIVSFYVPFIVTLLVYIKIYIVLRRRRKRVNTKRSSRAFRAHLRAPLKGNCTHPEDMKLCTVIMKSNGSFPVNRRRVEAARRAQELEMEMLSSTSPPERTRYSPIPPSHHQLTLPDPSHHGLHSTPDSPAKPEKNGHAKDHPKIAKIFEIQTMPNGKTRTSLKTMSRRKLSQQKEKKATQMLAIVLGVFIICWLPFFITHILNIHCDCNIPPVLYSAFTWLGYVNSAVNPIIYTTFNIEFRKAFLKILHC
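Read-out: kinetic calcium fluorescence (1 cycle/s) in inducible HEK293 T-REx D2 cells after an EC80 dopamine addition that followed 180 s compound preincubation. Loss of the dopamine response indicates antagonism.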
D2 PAM-1: potentiates the human D2 dopamine receptor allosterically; P14416; DiscoveRx D2 beta-arrestin cells, luminescence, 90 min; 100% = 57 uM dopamine signal; potentiation, % (no concentration beside the values); 360,000 compounds, 0.23% hits; AID 624464; in the data active = potentiation above about 50%
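PathHunter D2 cells, attached overnight at 37 deg C, received compound in DMSO plus dopamine at EC20 (50 nM final) for 90 min at 37 deg C. Beta-arrestin recruitment was read as luminescence after 1 h with detection reagent at ambient temperature.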
D2 ag-1: agonists of human D2 dopamine receptor; P14416; HEK293 T-REx D2 cells, calcium flux agonist mode; activation, % at 2 µM; 340,000 compounds, 0.53% hits;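 active = activation over 3 SD above normal in the single-dose calcium agonist read, cut at about 30% in these data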; also: 0% is about no effect
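In this primary screen, compounds producing a positive calcium signal within 180 s of addition to tetracycline-induced, force-coupled HEK293 Trex D2 cells are flagged; cells are dye-loaded with a no-wash calcium kit beforehand.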
D2 ag-2: human D2 receptor agonism in beta-arrestin assay. DiscoveRx PathHunter D2 beta-arrestin, luminescence, 90 min; 100% = 57 uM dopamine signal. activation, % (test concentration not listed). 360,000 compounds, 0.084% hits. AID 624465; in the data active = activation above about 40%
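DiscoveRx PathHunter D2 beta-arrestin cells (2,100/well) attached overnight, then compound-stimulated 90 min at 37 C in HBSS/10 mM HEPES/0.1% Tween-20 buffer; beta-galactosidase complementation read by luminescence after 1 h at ambient temperature. Dopamine 57 uM final (EC100) as control.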
D2 PAM-2: positively modulates the human D2 dopamine receptor allosterically; 340,000 compounds, 0.34% hits; potentiation, % at 10 µM; HEK293 T-REx D2, calcium flux, EC20 dopamine potentiation; AID 485347; P14416;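 active = potentiation over 3 SD above the plate norm, cut at about 30% in these data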; also: 0% is about no effect
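Calcium flux readout, no-wash dye, 1 read/s. Inducible HEK293 Trex D2 line, overnight 30 C. Compound alone 180 s (agonist flags), then EC20 dopamine, another 180 s to score potentiation.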
Active calls of the source: *.

What do the screens show for `COc1ccc(C(CNC(=O)c2oc3cc(Br)ccc3c2C)N2CCCCC2)cc1` (configuration not stated)?
D2 antag: 61*; D2 PAM-1: -17; D2 ag-1: 0; D2 ag-2: -1; D2 PAM-2: -22

How did CCOc1ccc(NC(=NCc2ccc3c(c2)OCO3)SC2CC(=O)N(c3ccccc3)C2=O)cc1 (configuration not stated) do in these assays?
D2 antag: -8; D2 PAM-1: -3; D2 ag-1: 1; D2 ag-2: -4; D2 PAM-2: 31*

Results for COc1ccccc1NS(=O)(=O)c1cccc(C(=O)NCC(c2ccccc2OC)N2CCCC2)c1 (configuration not stated) ?
D2 antag: 11; D2 PAM-1: -43; D2 ag-1: 0; D2 ag-2: -4; D2 PAM-2: -10

How did CCc1ccc(-c2cc(C)no2)cc1S(=O)(=O)NCCN1CCC(C)CC1 do in these assays?
D2 antag: 6; D2 PAM-1: -38; D2 ag-1: 0; D2 ag-2: -4; D2 PAM-2: -17

Results for COc1cc(C(=O)Nc2ccc(NC(=O)c3ccc(Br)cc3)cc2)cc(OC)c1OC ?
D2 ag-1: 1; D2 PAM-2: -1

How did CN(Cc1ccccc1)S(=O)(=O)c1ccc(Cl)c(C(=O)N2CCOCC2)c1 do in these assays?
D2 PAM-1: -14; D2 ag-2: 3

What do the screens show for `COc1ccc(-c2oc3ncn4nc(-c5ccccc5Cl)nc4c3c2-c2ccc(OC)cc2)cc1`?
D2 ag-1: 2

How did Cc1nnsc1C(=O)Nc1ccc(S(=O)(=O)N2CCCCC2)cc1 do in these assays?
D2 antag: 4; D2 PAM-1: -10; D2 ag-1: 1; D2 ag-2: 4; D2 PAM-2: -2

Results for O=C(CN1CCOCC1)N1CCN(c2ccc([N+](=O)[O-])cc2)CC1 ?
D2 antag: 83*; D2 PAM-1: -10; D2 ag-1: 0; D2 ag-2: -6; D2 PAM-2: -14

Results for COc1ccc2cc3cc(C(=O)NCCN4CCN(c5ccccc5F)CC4)oc3nc2c1 ?
D2 antag: 38*; D2 PAM-1: -38; D2 ag-1: 15; D2 ag-2: 5; D2 PAM-2: -19

What do the screens show for `COc1ccc(CNc2nc(-c3ccco3)nn2S(=O)(=O)c2ccc3ccccc3c2)cc1OC`?
D2 ag-1: 2; D2 PAM-2: 0

How did CC(NC(=O)c1ccco1)C(=O)N1CCN(C(c2ccccc2)c2ccccc2)CC1 (configuration not stated) do in these assays?
D2 antag: 5; D2 PAM-1: 57*; D2 ag-1: -1; D2 ag-2: -3; D2 PAM-2: 3

What do the screens show for `O=C(CN1CCN(c2ccccn2)CC1)Nc1ccc(F)cc1`?
D2 antag: 6; D2 PAM-1: -7; D2 ag-1: 0; D2 ag-2: 11; D2 PAM-2: 6

What do the screens show for `Cc1ccc(CNC(=O)Cn2ccn(-c3ccc(C)c(C)c3)c(=O)c2=O)cc1`?
D2 ag-1: 0; D2 PAM-2: -7

How did CCN(CC)CCCNC(=O)c1cnc(SC)nc1-c1ccccc1 do in these assays?
D2 ag-1: 0; D2 PAM-2: -1

What do the screens show for `Cc1ccc(NC(=O)COc2ccc(-n3cnnn3)cc2)cc1C`?
D2 antag: 42*; D2 PAM-1: -10; D2 ag-1: 0; D2 ag-2: 2; D2 PAM-2: 19

How did CN(Cc1ccccc1)C(=O)c1ccc(NC(=O)Cc2ccc(NC(=O)C3CCCN(S(=O)(=O)c4cccc([N+](=O)[O-])c4)C3)cc2)cc1 (configuration not stated) do in these assays?
D2 PAM-1: 0; D2 ag-2: 5

Results for O=C1C(c2ccc(F)cc2)N(CCc2ccccc2)C(=O)CN1C1CCCCC1 (configuration not stated) ?
D2 PAM-2: 4

How did O=C(OCCC12CC3CC(CC(C3)C1)C2)c1ccc(NCc2cc(O)ccc2O)cc1 do in these assays?
D2 PAM-1: 64*; D2 ag-2: inconclusive

Results for Cc1nc(N2CCOCC2)c2c(C(=O)N(C)Cc3ccccc3)c(C)oc2n1 ?
D2 ag-1: 0; D2 PAM-2: 6

Results for Cc1ccc(OCCN2CCN(c3nc(NCc4ccco4)c4ccccc4n3)CC2)cc1 ?
D2 antag: 38*; D2 PAM-1: -35; D2 ag-1: 0; D2 ag-2: 2; D2 PAM-2: -26

Results for CC(C)N1CCN(Cc2cccs2)CC1CCO (configuration not stated) ?
D2 PAM-1: -2; D2 ag-2: 0

How did CCSc1nnc(NC(=O)c2cc(C)on2)s1 do in these assays?
D2 antag: 56*; D2 PAM-1: -7; D2 ag-1: 2; D2 ag-2: -3

What do the screens show for `COc1ccc(S(=O)(=O)N(C)C)cc1NC(=O)COC(=O)c1nc2nccc(C)n2n1`?
D2 antag: 40*; D2 PAM-1: -11; D2 ag-1: -1; D2 ag-2: -2; D2 PAM-2: 7

Results for Cc1ccc(NC(=O)CN2CCN(c3ccccc3F)CC2)cc1F ?
D2 ag-1: -3; D2 PAM-2: -28

How did CCOC(=O)c1ccccc1NC(=O)Cn1c(=O)n(Cc2nc(-c3ccccc3)no2)c(=O)c2ccccc21 do in these assays?
D2 ag-1: 1; D2 PAM-2: -4

How did COc1ccccc1CNC(=O)CCC(=O)N1CC(C)Sc2ccccc21 (configuration not stated) do in these assays?
D2 antag: 32*; D2 PAM-1: -11; D2 ag-1: 0; D2 ag-2: -9; D2 PAM-2: -7

What do the screens show for `c1ccc(Cn2c[n+](Cc3ccccc3)cn2)cc1`?
D2 antag: 43*; D2 PAM-1: -5; D2 ag-1: 1; D2 ag-2: -3; D2 PAM-2: -6

How did COC(=O)c1ccc(CN2CCc3ccc(NC(=O)c4ccncc4)cc3C2)cc1 do in these assays?
D2 antag: 35*; D2 PAM-1: -37; D2 ag-1: 1; D2 ag-2: 3; D2 PAM-2: -13

What do the screens show for `N/C(=N\OS(=O)(=O)c1ccc2ccccc2c1)c1ccncc1`?
D2 antag: -12; D2 PAM-1: 151*; D2 ag-1: -1; D2 ag-2: 41*; D2 PAM-2: 10

What do the screens show for `O=C(COc1cccc(F)c1)N1c2ccccc2Sc2ccccc21`?
D2 antag: -7; D2 PAM-1: 93*; D2 ag-1: 0; D2 ag-2: inconclusive; D2 PAM-2: 0

How did CCOC(=O)c1cccc(NC(=O)c2ccc3c(c2)nnn3C2CCCC2)c1 do in these assays?
D2 ag-1: 0; D2 PAM-2: 3
